Inconclusive results are not listed. Active and inactive are the calls of the source. Calls follow the shape of the dose curve; as a rule, active = well fitted curve in the direction sought with a large enough effect; inconclusive = small, poorly fitted or top-dose-only effect, or another doubt; inactive = no such curve, though single readings can be large; an effect the other way counts as inactive or inconclusive.
Key:
[1] = target: Cellular tumor antigen p53 (Homo sapiens) (UniProt P04637); experiment: Primary qHTS for small molecule compounds that upregulate eGFP-tagged delta133p53alpha (in N-terminal) cells. (AID 2060322); conditions: NCI-H358 eGFP-delta133p53alpha fluorescence, 24 h; activation: stronger effect = higher value; also: nearly all actives have a fitted effect of over 75% in size; also: potency is read from the fitted curve at half-maximal effect;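 as to activation: cells pre-induced with doxycycline then dosed without doxycycline; 0% = DMSO vehicle and 100% = reference activator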
Cellular tumor antigen p53 (Homo sapiens), sequence (P04637 whole entry, looked up): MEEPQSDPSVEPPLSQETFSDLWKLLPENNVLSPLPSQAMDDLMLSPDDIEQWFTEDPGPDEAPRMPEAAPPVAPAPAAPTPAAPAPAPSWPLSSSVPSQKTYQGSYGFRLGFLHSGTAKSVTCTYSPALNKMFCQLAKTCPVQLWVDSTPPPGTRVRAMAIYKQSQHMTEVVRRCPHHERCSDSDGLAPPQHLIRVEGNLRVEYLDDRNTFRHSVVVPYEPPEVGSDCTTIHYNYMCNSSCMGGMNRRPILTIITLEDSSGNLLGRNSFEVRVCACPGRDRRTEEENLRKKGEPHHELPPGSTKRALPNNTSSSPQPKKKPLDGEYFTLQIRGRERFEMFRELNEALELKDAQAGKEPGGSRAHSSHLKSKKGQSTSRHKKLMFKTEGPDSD
Procedure, shortened: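 NCI-H358 cells pre-induced 24 h with 10 ng/ml doxycycline for eGFP-delta133p53alpha, plated dox-free and exposed 24 h at 37C to titrated compounds. Fixed, Hoechst-stained; gated GFP peak intensity by laser scanning cytometry, normalized to DMSO (0%) and 57.5 uM 5-azacytidine (100%).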

[2] = BET inhibitor-based combinations targeting novel dependencies in MECOM-rearranged (r) AML: SET-2 cell line (AID 2202231); conditions: SET-2 AML cells viability, CellTiter-Glo luminescence, 48 h; viability: stronger effect = lower value, concentration not given here; also: nearly all actives have a fitted effect of over 35% in size; also: potency is read from the fitted curve at half-maximal effect;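 as to viability: plate controls were DMSO treated cells for no effect and wells without cells for full effect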
Procedure, shortened: (§1)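 Each compound was tested at eleven concentrations on cells seeded at 500/well. After two days' incubation, ATP-based luminescence reported viability; responses relative to DMSO and blank wells yielded AUC and cell-line-centred Z-AUC.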

[3] = BET inhibitor-based combinations targeting novel dependencies in MECOM-rearranged (r) AML: UCSD-AML1 cell line (AID 2202235); conditions: UCSD-AML1 AML cells viability, CellTiter-Glo, 48 h; series mostly up to 46 µM;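 also: plate controls were DMSO vehicle wells for no effect and blank wells for full effect; nearly all actives have a fitted effect of over 40% in size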
Procedure, shortened: (§2)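 First, 500 cells per well were seeded; next, drugs were pinned as 11-point doses; then plates sat 48 hr in the incubator; finally CellTiter-Glo was added and luminescence read, with AUC and Z-AUC computed.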

[4] = BET inhibitor-based combinations targeting novel dependencies in MECOM-rearranged (r) AML: AML-191 cell line (AID 2202236; also: nearly all actives have a fitted effect of over 35% in size; also: potency is read from the fitted curve at half-maximal effect); conditions: AML-191 viability, CellTiter-Glo luminescence, 48 h; series mostly up to 46 µM
Procedure, shortened: as §1

[5] = BET inhibitor-based combinations targeting novel dependencies in MECOM-rearranged (r) AML: AML-194 cell line (AID 2202237; also: nearly all actives have a fitted effect of over 40% in size; also: potency is read from the fitted curve at half-maximal effect); conditions: AML-194 (MECOM-r AML) viability, CellTiter-Glo, 48 h; series mostly up to 46 µM
Procedure, shortened: as §1

[6] = BET inhibitor-based combinations targeting novel dependencies in MECOM-rearranged (r) AML: MV-4-11 cell line (AID 2202233); conditions: MV-4-11 AML viability, CellTiter-Glo luminescence, 48 h; series mostly up to 46 µM; also: nearly all actives have a fitted effect of over 45% in size; also: potency is read from the fitted curve at half-maximal effect
Procedure, shortened: as §2

[7] = BET inhibitor-based combinations targeting novel dependencies in MECOM-rearranged (r) AML: HNT-34 cell line (AID 2202234); conditions: HNT-34 AML viability, CellTiter-Glo luminescence, 48 h; series mostly up to 46 µM; also: potency is read from the fitted curve at half-maximal effect; nearly all actives have a fitted effect of over 35% in size
Procedure, shortened: as §2

[8] = BET inhibitor-based combinations targeting novel dependencies in MECOM-rearranged (r) AML: OCI-AML3 cell line (AID 2202232); conditions: CellTiter-Glo luminescence, 48 h; Potency: OCI-AML3 viability; series mostly up to 46 µM; also: potency is read from the fitted curve at half-maximal effect; nearly all actives have a fitted effect of over 35% in size
Procedure, shortened: as §1

c1cc(-c2sc(-c3ccncc3)c(-c3ccncc3)c2-c2ccncc2)ccn1
inactive: activation [1] 6.76% | viability [2] 103% | Potency [3] | Potency [4] | Potency [5]

NCc1c[nH]c(=S)n1[C@H]1CCc2c(F)cc(F)cc2C1
inactive: activation [1] -19.4% | viability [2] 110% | Potency [6] | Potency [4] | Potency [5]

CC(C)C[C@H](CC(=O)O)C(=O)N[C@@H](Cc1c[nH]c2ccccc12)C(=O)N[C@@H](C)c1ccccc1
active: Potency [5] 18.6 µM
inactive: activation [1] -21.8% | viability [2] 104% | Potency [6]

COc1ccc(-c2coc3cc(O)cc(O)c3c2=O)cc1
inactive: activation [1] 22.8% | viability [2] 45.9% | Potency [3] | Potency [4] | Potency [5]

CCn1c(-c2nonc2N)nc2c(C#CC(C)(C)O)ncc(OC[C@H]3CCCNC3)c21
active: Potency [7] 16.6 µM | Potency [5] 20.9 µM
inactive: activation [1] -17.2% | viability [2] 101%

CC(C)Oc1cc(Nc2nc(N[C@@H](C)c3ccc(F)cn3)ncc2Cl)[nH]n1
active: Potency [1] 24.3 µM | Potency [2] 18.6 µM | Potency [7] 16.6 µM | Potency [4] 0.417 µM

CN(C)S(=O)(=O)c1ccc2c(c1)C(=Cc1cc3c([nH]1)CCCC3)C(=O)N2
active: Potency [1] 1.37 µM | Potency [8] 5.9 µM | Potency [6] 2.09 µM

Cc1cc(OCCCS(C)(=O)=O)cc(C)c1-c1cccc(COc2ccc3c(c2)OC[C@H]3CC(=O)O)c1
inactive: activation [1] 5.3% | viability [2] 98.7% | Potency [6] | Potency [5]

CN(C)c1ccc2cc(C(=O)N[C@@H](CCCN=C(N)CCl)C(=O)NCc3ccccc3)ccc2c1
inactive: activation [1] 2.27% | viability [2] 99.2% | Potency [6] | Potency [5]

Reference: PubChem BioAssay (NCATS)
